Screening results: PubChem BioAssay, National Center for Advancing Translational Sciences (NCATS)
Rows were chosen to be rich in hits. Some 7.5% of all compounds tested hit in one or more screens of this group.
Rab9 prom act: activators of Rab9 promoter | Huh7 Rab9 promoter-luciferase reporter, luminescence, 24 h | Potency, µM (series often up to 9.22 µM), without a hit: top-dose activation, negative = inhibition, usual class: activators | 320,000 tested, 2.8% active | AID 485297; note: % of control where 0% means no effect; nearly all actives have a fitted effect of over 60% in size
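Measured in stably transfected Huh7 cells bearing a Rab9 promoter–luciferase construct: 24 h compound treatment at 37 °C, followed by luminescence detection.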
FLuc counter: inhibits or activates purified firefly luciferase, miR-21 counter-screen; 360,000 tested, 6.9% active; P08659; purified FLuc, Km substrates, luminescence inhibition; Potency, µM (series often up to 57.5 µM), for inactives: top-dose activity change, negative = inhibition, most hits filed as inhibitors;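 note: plate controls were vehicle for no effect and reference inhibitor for full effect; nearly all actives have a fitted effect of over 55% in size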
Target sequence (P08659 whole entry, looked up): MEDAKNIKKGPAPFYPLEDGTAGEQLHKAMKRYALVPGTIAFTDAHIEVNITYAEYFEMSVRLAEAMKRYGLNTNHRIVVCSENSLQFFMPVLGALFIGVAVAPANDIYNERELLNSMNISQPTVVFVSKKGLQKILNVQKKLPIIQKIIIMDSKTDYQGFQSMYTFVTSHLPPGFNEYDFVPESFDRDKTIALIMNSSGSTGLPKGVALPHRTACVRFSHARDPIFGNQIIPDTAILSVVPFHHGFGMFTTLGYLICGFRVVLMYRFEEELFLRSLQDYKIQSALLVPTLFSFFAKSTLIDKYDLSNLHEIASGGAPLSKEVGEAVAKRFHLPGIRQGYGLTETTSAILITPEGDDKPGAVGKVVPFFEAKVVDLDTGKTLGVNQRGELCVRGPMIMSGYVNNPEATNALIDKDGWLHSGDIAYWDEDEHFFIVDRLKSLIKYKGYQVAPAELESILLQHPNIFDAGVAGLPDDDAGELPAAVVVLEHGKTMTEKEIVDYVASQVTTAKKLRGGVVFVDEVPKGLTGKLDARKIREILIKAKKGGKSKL
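Purified P. pyralis luciferase, 10 nM final, with Km-level 10 uM D-luciferin and 10 uM ATP in 50 mM Tris acetate pH 7.5, 10 mM Mg acetate, 0.01% Tween-20, 0.05% BSA; 6-point qHTS titration about 60 µM downward; luminescence read.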
SMN2 splice enh: enhancers of SMN2 splice variant expression; HEK293 SMN2-luciferase splicing reporter, luminescence, 30-36 h; Potency, µM (highest dose often 46.1 µM), for the others: top-dose activity change, positive = activation, actives largely listed as activators; 210,000 tested, 2.8% active; AID 1458; note: % of control where 0% means no effect; nearly all actives have a fitted effect of over 55% in size
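qHTS luciferase splicing reporter: luminescence rises when SMN2 exon 7 is included in transfected HEK293 cells. Compound exposure lasted 30-36 h at 37C, with 4.5 mM final sodium butyrate as control, followed by a ONE-Glo read.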
Luc counter: Kinase-Glo luciferase inhibition (counter-screen); Potency, µM (highest dose often 38.3 µM), for the others: at the highest dose activity change, negative = inhibition, hits mostly inhibitors; Kinase-Glo luciferase, ATP luminescence, 8 min; 200,000 tested, 0.28% active; note: % is set by controls: 0 for no effect and ±100 for the full control effect; nearly all actives have a fitted effect of over 60% in size
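Luminescence was the read-out, taken after 8-minute incubation at ambient temperature. Luciferase turned over luciferin with 10 uM ATP in imidazole pH 7.2 buffer containing KCl, MgCl2, Tween 20 and BSA.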
ELG1 genotoxic: genotoxicity induction in ELG1-luciferase HEK293T cells | HEK293T ELG1-luciferase reporter, luminescence, 16 h | Potency, µM (top dose mostly 46 µM), inactives show top-dose activity change, positive = activation, usual class: activators | 330,000 tested, 1.3% active; note: % of control where 0% means no effect; nearly all actives have a fitted effect of over 60% in size
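Genotoxic stress is detected as increased luminescence from luciferase-tagged ELG1 in HEK293T cells, measured with ONE-Glo after a 16 hr treatment at 37 °C.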
NPC1 promoter act: activates the NPC1 promoter. Potency, µM (highest dose often 9.22 µM), inactives show top-dose activation, most hits filed as activators. Huh7 NPC1 promoter luciferase reporter, 24 h. 320,000 tested, 2.4% active; note: % of control where 0% means no effect; nearly all actives have a fitted effect of over 60% in size
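Readout is luciferase luminescence, reflecting NPC1 promoter activation in stably transfected Huh7 cells after 24 h compound exposure at 37 °C in reduced-serum medium with 10% FBS.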
An asterisk follows results filed as active; u = inconclusive; x = no result given; [ ] = dose if it differs, or a comment. Calls come from the whole dose curve; as a rule, active = well fitted curve in the direction sought with a large enough effect; inconclusive = small, poorly fitted or top-dose-only effect, or another doubt; inactive = no such curve, though single readings can be large; an effect the other way counts as inactive or inconclusive. Potency is the fitted concentration of half-maximal effect.

SMILES | Rab9 prom act | FLuc counter | SMN2 splice enh | Luc counter | ELG1 genotoxic | NPC1 promoter act
COC(=O)c1cc(-c2ccc(C)o2)nc2ccccc12 | 1% | 11µM* | 4% | -1% | 0% | 4%
COc1cc2c(cc1OC)n(CC(=O)c1cc(C)ccc1C)c(=O)n1nc(CCn3nc(C)cc3C)nc21 | x | -3% | x | x | x | x
O=C(Nc1ccc2c(c1)OCCO2)c1coc2ccccc2c1=O | 10% | 0.76µM* | 9% | 8.9µM* | u | -1%
Cn1c(=O)c2c(O)c(C=Nc3ccc(F)cc3)c(=O)n(C)c2n(C)c1=O | -2% | 0% | x | x | 2% | -2%
O=C(Nc1ccc(N2CCCCC2)cc1)c1ccc([N+](=O)[O-])o1 | 2.5µM* | 1.5µM* | x | x | 6.5µM* | 0.5µM*
CCc1ccc(NC(=S)N2CCC(NC(=O)c3ccccc3)CC2)cc1 | -1% | 1% | x | x | -4% | 2%
C[C@H](CO)N1C[C@H](C)[C@@H](CN(C)S(=O)(=O)c2ccccc2)Oc2c(NS(=O)(=O)c3ccccc3)cccc2C1=O | x | x | x | x | -1% | x
N#CC(C#N)=c1ccc2c(c1)NC1(CCCCC1)N=2 | 29% | u | -85% | 13µM* | -3% | 25%
Cc1ccc(-n2nnc(-c3nccs3)n2)cc1 | u | 0.12µM* | x | x | 0.23µM* | u
CC(C)(C)c1ccc(C(=O)NC(=S)N2CCOCC2)cc1 | 2.2µM* | 9.5µM* | x | x | 8.2µM* | 2.2µM*
COc1ccc(CCNC(=O)c2coc(=O)c(Br)c2)cc1 | 9% | 0% | x | x | 18µM* | 9%
Cn1c(/C=C/c2ccc(Br)cc2)nc2ccccc2c1=O | u | u | x | x | u | 3.5µM*
CCCCC(=O)Nc1cc(C)c(NC(=O)c2cccs2)cn1 | -2% | 0% | x | 1% | -1% | -5%
Cc1cccc(N/C=C/C(=O)c2cccs2)c1C | u | 0.34µM* | 2µM* | u | 1.8µM* | 29%
Cc1cc(C)c(C(=O)CSc2nc3ccccc3c(=O)[nH]2)cc1C | -6% | -10% | -26% | -1% | -2% | -13%
COc1cccc2nc3cc(C)c(C)cc3nc12 | 0.89µM* | 0.76µM* | x | x | 1.5µM* | 0.89µM*
O=S(=O)(c1cccc(Cl)c1)n1c(/C=C/c2ccccc2Cl)nc2ccccc21 | x | 0.095µM* | x | x | x | x
O=C(CSc1nnc(-c2cccnc2)o1)Nc1ccccc1F | 3.2µM* | -1% | x | x | u | 3.2µM*
Cc1c(CC(=O)N2C[C@H]3C[C@@H](C2)c2cccc(=O)n2C3)c(=O)oc2cc3occ(C(C)(C)C)c3cc12 | -12% | 0% | x | x | -3% | -2%
Cc1cccc(NS(=O)(=O)c2cc3c(cc2C)NC(=O)CO3)c1 | 1% | -1% | x | x | 0% | -1%
O=C(Nc1cccc(Cl)c1)Nc1cccc(Cl)c1 | 11% | u | -12% | -2% | -3% | 13%
COc1ccc(NC(=S)Nc2ccccn2)cc1 | 2.5µM* | 13µM* | x | x | u | 3.2µM*
Cc1ccc(-n2ncc3c(N4CCCCCC4)ncnc32)cc1 | x | 0.12µM* | x | x | x | x
CCC1CCC(C(=O)NC(C(=O)Nc2ccc3c(c2)OCCO3)C(C)C)CC1 (stereo not given) | 23% | u | 11% | -2% | 16µM* | 15%
CCC(=O)c1ccc2ncccc2c1 | 2% | u | 24% | 2% | 7% | -3%
SMILES | Rab9 prom act | FLuc counter | SMN2 splice enh | Luc counter | ELG1 genotoxic | NPC1 promoter act
CCOc1ncccc1C(=O)Nc1ccc2c(C)cc(=O)oc2c1 | u | 0% | -11% | -5% | 2% | 3.5µM*
CC(=O)Nc1cccc(NC(=O)Nc2ccc(C(C)=O)cc2)c1 | 11% | 11µM* | 19% | 1% | u | 24%
CC(C)NS(=O)(=O)c1ccc(CCC(=O)N2CCC(C(N)=O)CC2)cc1 | -5% | u | x | -3% | -9% | -14%
C#CCN(CC=C)C(=O)c1ccc2nc(C3CCCCC3)oc2c1 | 27% | u | x | x | 0% | 26%
CNc1ccccc(C(=O)/C=C/c2ccccc2OC)c1=O | 2% | 21µM* | -24% | -5% | -5% | 1%
CC(=O)c1cccc(S(=O)(=O)Nc2ccccc2N2CCOCC2)c1 | x | x | x | x | 3% | x
Cc1cc(NC(=O)N(C)CCc2c(C)nn(C)c2C)ccc1Br | x | -11% | x | x | x | x
Cc1cccc(C(=O)Nc2ccc(C(=O)/C=C/c3cccnc3)cc2)c1 | 17% | -7% | 26% | 0% | u | 13%
CC(C)CC(=O)Nc1nnc(CSCc2ccc(F)cc2)s1 | -6% | -2% | x | x | -3% | 2%
O=C(CCc1ccccc1)NC1CC(=O)N(c2ccccc2)C1 (stereo not given) | x | -1% | x | x | x | x
CCOc1ncccc1C(=O)Nc1cccc(-c2nc3cccnc3s2)c1 | 2% | u | x | x | -6% | 21%
O=C(NCCc1ccccc1)c1ccncc1 | 3.5µM* | u | 8% | -4% | u | 29%
COc1ccc(-c2cc(C(=O)NCC3CCCO3)c3ccccc3n2)cc1 (stereo not given) | 17% | 12µM* | 7% | -5% | -6% | 14%
O=C(CSc1ccccc1)Nc1ccc2c(c1)OCO2 | u | 17µM* | x | x | u | u
CCCn1c(=O)c2sccc2n2c(CCCC(=O)N3CCN(c4ccccc4OC)CC3)nnc12 | x | 0% | x | x | x | x
COc1ccc(-c2c(C)nn(-c3ccccc3)c2N)cc1 | u | 21µM* | u | 6% | u | u
O=C(/C=C/c1cccc(F)c1)Nc1nccs1 | 1.8µM* | 9.5µM* | 11µM* | -2% | u | 2µM*
Cc1nc2sc(-c3ccccc3)cc2c(=O)n1-n1cccc1 | 1.6µM* | 7.6µM* | x | x | u | 1.3µM*
O=c1oc2cc(O)ccc2c2oc3cc(O)ccc3c12 | 1% | 19µM* | -23% | -2% | 7% | 1%
Cc1ccc(-c2cc(C(=O)OCC(=O)N(C)c3c(N)n(Cc4ccccc4)c(=O)[nH]c3=O)c3ccccc3n2)o1 | 19% | 2.4µM* | x | x | u | 8%
Cc1cccc(OCc2ccc(C(=O)N3CCOCC3)o2)c1 | 3% | 0% | x | x | -1% | 3%
Nc1nc(N)nc(-c2cc(O)ccc2O)n1 | 10% | -19% | x | x | -3% | u
O=C(O)c1ccc(-c2ccc(Cl)cc2Cl)o1 | 18% | u | -7% | -2% | 12% | 1%
CN(C)S(=O)(=O)c1cccc(NC(=O)CSc2cccc3cccnc23)c1 | 0% | -3% | x | x | 11% | 1%
COc1cc(OC)c(NS(=O)(=O)c2ccc(Cl)c(C(=O)OC(C)C(=O)N3CCCC3)c2)cc1Cl (stereo not given) | -7% | 3% | -35% | 0% | 6% | 0%
